Out of some 16,000 compounds screened, about 4,000 (25%) were called active. About 26% were inconclusive and are not listed. Calls follow the shape of the dose curve; as a rule, active = well fitted curve in the direction sought with a large enough effect; inconclusive = small, poorly fitted or top-dose-only effect, or effect the other way; inactive = no such curve, though single readings can be large or run the other way. The list is a sample of the results.
Target: Cytochrome P450 2C9 (Homo sapiens) (UniProt P11712)
Sequence (P11712 whole entry, looked up): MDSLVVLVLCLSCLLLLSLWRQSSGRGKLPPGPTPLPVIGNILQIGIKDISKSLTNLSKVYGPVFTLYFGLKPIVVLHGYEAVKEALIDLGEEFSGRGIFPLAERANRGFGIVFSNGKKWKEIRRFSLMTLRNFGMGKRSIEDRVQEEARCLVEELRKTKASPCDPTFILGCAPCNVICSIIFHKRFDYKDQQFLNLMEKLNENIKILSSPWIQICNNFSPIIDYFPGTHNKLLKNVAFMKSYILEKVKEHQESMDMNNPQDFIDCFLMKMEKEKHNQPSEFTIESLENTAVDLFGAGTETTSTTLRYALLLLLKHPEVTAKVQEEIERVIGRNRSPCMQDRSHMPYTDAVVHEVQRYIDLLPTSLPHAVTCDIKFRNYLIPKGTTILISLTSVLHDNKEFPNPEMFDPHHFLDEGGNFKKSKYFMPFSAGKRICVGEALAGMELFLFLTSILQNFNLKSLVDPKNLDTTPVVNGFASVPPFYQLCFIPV
Assay: Cytochrome panel assay with activity outcomes
Settings: recombinant CYP, pro-luciferin dealkylation, luminescence, p450-cyp2c9; series mostly up to 57.1 µM; activity, negative = inhibition: at the top concentration
% is scaled to controls: 0 for no effect and ±100 for the full control effect.

| Compound | activity, negative = inhibition | AC50 |
| --- | --- | --- |
| C=CCn1c(SCC)nc2sc3c(c2c1=O)CCc1ccccc1-3 |  | 10 µM (active) |
| O=C(c1cnccn1)N1CCC2(CC1)CN(c1ccccc1)C2 | -1.1% (inactive) |  |
| Cc1ccc(NS(=O)(=O)c2ccc(OCC(=O)Nc3cccc([N+](=O)[O-])c3)c(C)c2)cc1 |  | 1.26 µM (active) |
| CCn1c2ccccc2c2cc(N=C3SC(CC(=O)Nc4ccccc4OC)C(=O)N3C)ccc21 (stereo unspecified) |  | 0.891 µM (active) |
| CCOC(=O)CSc1ncc(OC)c(Sc2ccc(Cl)cc2)n1 |  | 0.891 µM (active) |
| Cc1nn(C)cc1C(C(=O)NC1CCCCC1)N(C(=O)Cc1cccs1)c1ccc(C(C)C)cc1 (stereo unspecified) |  | 25.1 µM (active) |
| O=C(Cn1ccc([N+](=O)[O-])n1)NCc1cccs1 | -58.8% (inactive) |  |
| NC(=O)NC(=O)[C@H]1CCCC[C@@H]1C(=O)O | 7.71% [at 11.4 µM] (inactive) |  |
| C[C@H]1C[C@H]2[C@H]3CCC4=CC(=O)C=C[C@@]4(C)[C@]3(F)[C@H](O)C[C@]2(C)[C@@]1(O)C(=O)COP(=O)(O)O | 23.1% [at 11.4 µM] (inactive) |  |
| CCc1ccc(CN(C(=O)c2cc3ccccc3oc2=O)C2CCS(=O)(=O)C2)cc1 (stereo unspecified) |  | 8.91 µM (active) |
| COc1ccc(C(=O)NC(C)c2cc(OC)c(OC)cc2Br)cc1 (stereo unspecified) |  | 12.6 µM (active) |
| C[n+]1cn(CC(O)COCc2ccccc2)c2ccccc21 (stereo unspecified) | -6.25% (inactive) |  |
| O=c1c(-c2nc3ccccc3s2)cccn1Cc1ccccc1 |  | 3.16 µM (active) |
| Clc1ccc2c(c1)C=Nc1c(NCc3ccccc3)ncnc1O2 | -15.6% (inactive) |  |
| CC(C)CNc1nc(N)[nH]c(=O)c1NC=O | -6.56% [at 11.4 µM] (inactive) |  |
| CC(C)(C)c1ccc(C(=O)Nc2ccc(NC(=O)c3ccco3)cc2)cc1 |  | 8.91 µM (active) |
| c1ccc2c(c1)nnn2CN1CCOCC1 | 15.8% [at 11.4 µM] (inactive) |  |
| COc1cc2c(CCNC(C)=O)c[nH]c2cc1O | -7.58% (inactive) |  |
| CC(C)c1ccc(Cn2ccc3c4c(N)nc(NC5CC5)nc4ccc32)cc1 | -0.13% (inactive) |  |
| Nc1nc2c(c(=O)[nH]1)CN(CCCN1CCOCC1)CN2 | 11% [at 11.4 µM] (inactive) |  |
| CC(CC(=O)O)(CC(=O)O)C(=O)O | -9.5% [at 11.4 µM] (inactive) |  |

| Compound | activity, negative = inhibition | AC50 |
| --- | --- | --- |
| CCCCOc1ccc(OC(=O)c2cccnc2)cc1 |  | 14.1 µM (active) |
| O=c1cc(CO)oc(CN2CCCC2)c1O | -17% (inactive) |  |
| N[C@H](C(=O)O)[C@H](O)C(=O)O | 1.98% (inactive) |  |
| CC(C)N(Cc1ccccc1)S(=O)(=O)c1n[nH]c(C(C)(C)C)n1 |  | 3.98 µM (active) |
| O=C(O)c1ccccc1C(=O)NCc1ccc(F)cc1 | -12.1% (inactive) |  |
| S=C(S)N1CCCC1 |  | 2 µM (active) |
| C/C(=N\NC(N)=S)c1ccc[nH]1 | -7.98% [at 11.4 µM] (inactive) |  |
| CNc1ncnc2ccc(-c3ccccc3OC)cc12 | 2.7% [at 2.29 µM] (inactive) |  |
| N[C@@H](CO)C(=O)O |  | inactive |
| CCOC(=O)c1ccc(N/C=C/C(=O)c2ccc(OC)cc2)cc1 | 13.1% (inactive) |  |
| CC1=C(CC(=O)O)c2cc(F)ccc2/C1=C\c1ccc(S(C)(=O)=O)cc1 | -6.18% (inactive) |  |
| c1ccc(-c2ccc(N3CCCC4(CCNCC4)C3)cc2)cc1 |  | 25.1 µM (active) |
| Cc1c(CC(C)(C)C(=O)O)n(Cc2ccc(Cl)cc2)c2ccc(F)cc12 | 35.9% (inactive) |  |
| NC[C@@H]1O[C@H](c2ccccc2)Cc2c1ccc(O)c2O |  | 6.31 µM (active) |
| O=C(CSc1nnnn1-c1ccccc1)NCc1cccs1 | 21.8% (inactive) |  |
| C[C@@H](C(=O)O)c1ccc(-c2ccccc2)c(F)c1 |  | 10 µM (active) |
| Cc1cc2cc(C)c3nnc(SCC(=O)NCc4ccc5c(c4)OCO5)n3c2cc1C | -80.6% (inactive) |  |
| Cn1c(=O)[nH]c2ncn(C)c2c1=O | 4.36% (inactive) |  |
| CC[C@@]1(O)C(=O)COc2c1cc1n(c2=O)Cc2c-1nc1cccc(C(C)C)c1c2[Si](C)(C)C | -14.7% (inactive) |  |
| Cc1noc(C)c1C(=O)N1CCC2(CCCN(Cc3nccs3)C2)CC1 | 4.27% (inactive) |  |
| CSc1nc2ccccc2cc1/C=C(\C#N)c1ccccc1 |  | 3.98 µM (active) |

| Compound | activity, negative = inhibition | AC50 |
| --- | --- | --- |
| O=S(=O)(c1ccc(Cl)s1)N1CCc2ccccc2C1 |  | 28.2 µM (active) |
| FC(F)(F)c1ccccc1-n1ccnc1 | -3.84% (inactive) |  |
| NC(=O)C[C@H](NC(=O)Cc1ccc(O)cc1O)C(=O)O | -3.79% (inactive) |  |
| O=CN[C@@H](Cc1cnc[nH]1)C(=O)O | -3.85% [at 11.4 µM] (inactive) |  |
| Cn1c(-c2sc(=S)n(-c3ccccc3)c2N)nc2ccccc21 |  | 2.51 µM (active) |
| N#C/C(=C\c1cccs1)C(=O)NCC1CCCO1 (stereo unspecified) | -24.7% (inactive) |  |
| CCOc1cc(CC(=O)N[C@@H](CC(C)C)c2ccccc2N2CCCCC2)ccc1C(=O)O | -5.99% [at 25.6 µM] (inactive) |  |
| COc1cccc(Cn2c(=O)cnc3cncnc32)c1 |  | 31.6 µM (active) |
| COCCCNC(=O)c1ccc2c(=O)n(CC3CCCO3)c(=S)[nH]c2c1 (stereo unspecified) | -11.2% (inactive) |  |
| O=C(NCCC[N+]1=CC=N[C@H]1c1ccccc1)N1CCCc2nc(-c3ccc(Br)cc3)ccc21 | -48.1% [at 11.4 µM] (inactive) |  |
| O=c1ccn([C@@H]2O[C@@H](COP(=O)(O)OP(=O)(O)O)[C@H](O)[C@@H]2O)c(=O)[nH]1 | 5.9% (inactive) |  |
| CCCCCCC(C)n1cc(C(C)=O)c(=O)[nH]c1=O (stereo unspecified) | -56.9% (inactive) |  |
| c1ccc(Nc2nc(-c3ccoc3)nc3ccccc23)cc1 | -10.3% [at 2.29 µM] (inactive) |  |
| CCN(c1nc(N)c(C(=O)N=C(N)N)nc1Cl)C(C)C | 26.6% (inactive) |  |
| O=C1C2CCC(C(O)C2)N1Cc1ccccc1 (stereo unspecified) | -15.5% (inactive) |  |
| CO[C@H]1COC(=O)[C@@H](C)COC(=O)[C@@H](Cc2ccccc2)NC(=O)C/C=C\[C@H]1C | 5.22% [at 11.4 µM] (inactive) |  |
| CC(C)CN(Cc1c(O)ccc2c3c(c(=O)oc12)CCC3)CC(C)C |  | 28.2 µM (active) |
| CSc1nc2c(c(C(F)(F)F)n1)CC(C)CC2 (stereo unspecified) | 14.4% (inactive) |  |
| C1CCC(C(C[C@@H]2CCCCN2)C2CCCCC2)CC1 | 6.08% [at 25.6 µM] (inactive) |  |

Source: PubChem BioAssay AID1851 (National Center for Advancing Translational Sciences (NCATS), 2009)
